Measured values published in PubChem BioAssay (NCATS).
The source made the active and inactive calls. A call without a number means that no potency is given here. Unless noted, calls come from the whole dose curve; as a rule, active = well fitted curve in the direction sought with a large enough effect; inconclusive = small, poorly fitted or top-dose-only effect, or another doubt; inactive = no such curve, though single readings can be large; an effect the other way counts as inactive or inconclusive.

Experiments:
[1] = qHTS for Inhibitors of Cell Surface uPA Generation: Validation Assay (AID 493164); conditions: mouse cells, plasminogen activation; series mostly up to 38.3 µM;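 note: RAW 264.7 macrophage cells exposed to compound for 18 h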
In short: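 RAW 264.7, 4000 cells/well, o/n plating; cpd 7-pt 1:5 dilution 2.45 nM–38.3 uM final; 18 h, 37 C/5% CO2; ATP-Lite, 5 s luminescence exposure.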

[2] = Validation screen for small molecules that induce DNA re-replication in SW480 colon adenocarcinoma cells (AID 504364); conditions: DNA re-replication phenotype (high-content imaging); series mostly up to 46.1 µM
In short: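 Cells are treated 48 hr with test compound, stained 40 min with Hoechst at 37 C, and scanned for nuclear fluorescence; compounds inducing re-replication increase nuclei with elevated intensity.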

[3] = target: Peptidyl-prolyl cis-trans isomerase NIMA-interacting 1 (Homo sapiens) (UniProt Q13526); assay: qHTS Validation Assay to Find Inhibitors of Pin1 (AID 504536; active = well fitted inhibition curve with a large enough effect in the polarisation, with a control signal flat, not every such curve was filed as active; inconclusive = small, poorly fitted or top-dose-only effect, or effect the other way; the % refers to the polarisation); conditions: Pin1 fluorescence polarization peptide binding assay; series mostly up to 57.5 µM
In short: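 Fluorescence polarization competition: compounds (titration) displace HiFluor-488-labeled Pin1-1b peptide from Pin1 (0.3 uM final) in pH 7.5 HEPES buffer with DTT, 10 min at room temperature; %Activity normalized to no-enzyme wells, curves fitted.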

[4] = target: Phosphoglycerate kinase, glycosomal (Trypanosoma brucei brucei) (UniProt P07378); assay: qHTS Validation Assay to Find Inhibitors of Phosphoglycerate Kinase (AID 504547); conditions: enzymatic PGK inhibition, coupled luminescence read-out; series mostly up to 57.5 µM
In short: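 Inhibition of the enzyme is judged by a Kinase-Glo Plus luminescent signal following a one-hour incubation at room temperature. Because 1,3-BPG is unstable, it is made in situ by GAPDH at 100nM final; no-PGK wells define the baseline.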

[5] = target: phosphoglycerate mutase (Leishmania major) (UniProt Q4Q090); assay: qHTS Validation Assay to Find Inhibitors of Phosphoglycerate Mutase (AID 504548); conditions: biochemical enzyme activity; series mostly up to 57.5 µM;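 note: end-point luminescence from Kinase-GloPlus after the PGAM reaction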
In short: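 Inhibition of L. major PGAM was assessed by Kinase-GloPlus luminescence following a 45-minute room-temperature reaction with enzyme at 1.25nM final.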

[6] = target: Ubiquitin carboxyl-terminal hydrolase 1 (Homo sapiens) (UniProt O94782); assay: Inhibitors of USP1/UAF1: Pilot qHTS (AID 504865); conditions: purified USP1/UAF1, Ub-rhodamine cleavage fluorescence; series mostly up to 114 µM;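 note: rhodamine fluorescence freed from ubiquitin-rhodamine substrate followed over time; top concentration of the series differs between compounds; nearly all actives have a fitted effect of over 35% in size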
In short: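 Kinetic fluorescence assay: 1nM USP1/UAF1, 15 min compound preincubation, then 150nM Ub-Rho; 480/540 nm.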

[7] = qHTS for Inhibitors of ATXN expression: Validation of Cytotoxic Assay (AID 588349); conditions: cytotoxicity counter-screen for ATXN expression inhibitors, cell viability; series mostly up to 57.1 µM;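 note: cells exposed to compound for 72 hr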; note: potency is the fitted concentration of half-maximal effect
In short: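 HEK293, compound dose series, 72 hr / 37 degrees C; viability via CellTiter Glo (intracellular ATP).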

[8] = qHTS for Inhibitors of ATXN expression: Validation (AID 588378); conditions: cell-based ATXN2 expression reporter assay, luminescence; series mostly up to 57.1 µM; note: nearly all actives have a fitted effect of over 75% in size; note: potency is the fitted concentration of half-maximal effect
In short: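 Validation of ATXN2 expression inhibitors uses a cell-based luciferase fusion reporter in HEK293 cells, with 24 h compound exposure and paired viability (fluorescence) and reporter (luminescence) end-point reads.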

[9] = target: DNA dC->dU-editing enzyme APOBEC-3G (Homo sapiens) (UniProt Q9HC16); assay: qHTS for inhibitors of Vif-A3G interactions: Validation (AID 588379); conditions: Vif-A3G protein interaction assay; series mostly up to 46.1 µM
In short: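 HeLa cells stably expressing Vif and A3G-eYFP, 700 cells/well, incubated overnight at 37 deg C, then exposed to compound overnight at 37 deg C. Inhibition of Vif-mediated degradation read as increased yellow fluorescence (Ex 488/Em 500-530) by laser-scanning cytometry.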

[10] = target: Estrogen receptor (Homo sapiens) (UniProt P03372); assay: qHTS assay for small molecule antagonists of estrogen receptor alpha signaling (AID 588513; active = well fitted curve in the direction sought with a large enough effect in the signal ratio, with a control signal flat, not every such curve was filed as active; inconclusive = small, poorly fitted or top-dose-only effect, or effect the other way, or a change in a side signal; inactive = no such curve, though single readings can be large or run the other way; the % refers to the signal ratio; note: potency is the fitted concentration of half-maximal effect); conditions: ER-alpha-UAS-bla HEK293, beta-lactamase ratio, antagonist mode; series mostly up to 76.9 µM
In short: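 Cells were plated at 5000/well and incubated 4 h at 37 C. Compounds were added as 1:2 dilution series, duplicates. 17-beta-estradiol (0.5nM final) was added for 18 h before CCF4 detection.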

Ubiquitin carboxyl-terminal hydrolase 1 (Homo sapiens), sequence (O94782 whole entry, looked up): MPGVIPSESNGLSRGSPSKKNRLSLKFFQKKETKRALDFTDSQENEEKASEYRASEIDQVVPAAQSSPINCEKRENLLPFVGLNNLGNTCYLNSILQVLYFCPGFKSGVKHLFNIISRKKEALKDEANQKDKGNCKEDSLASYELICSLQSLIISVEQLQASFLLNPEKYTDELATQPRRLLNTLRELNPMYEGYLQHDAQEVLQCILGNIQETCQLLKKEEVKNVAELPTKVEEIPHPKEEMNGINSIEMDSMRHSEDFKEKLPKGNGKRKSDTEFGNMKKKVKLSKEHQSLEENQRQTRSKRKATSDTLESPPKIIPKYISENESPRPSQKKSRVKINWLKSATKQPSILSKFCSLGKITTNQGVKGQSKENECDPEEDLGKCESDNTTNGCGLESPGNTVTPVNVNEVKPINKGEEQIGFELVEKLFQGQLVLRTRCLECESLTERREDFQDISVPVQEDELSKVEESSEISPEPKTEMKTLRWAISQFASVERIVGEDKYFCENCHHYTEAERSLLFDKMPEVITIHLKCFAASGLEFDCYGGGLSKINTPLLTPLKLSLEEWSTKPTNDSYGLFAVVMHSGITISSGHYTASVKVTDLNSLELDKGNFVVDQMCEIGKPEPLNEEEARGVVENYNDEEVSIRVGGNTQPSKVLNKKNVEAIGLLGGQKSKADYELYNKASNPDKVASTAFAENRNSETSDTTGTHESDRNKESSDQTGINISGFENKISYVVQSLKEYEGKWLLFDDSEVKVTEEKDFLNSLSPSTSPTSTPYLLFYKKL
phosphoglycerate mutase (Leishmania major), sequence (Q4Q090 1-553): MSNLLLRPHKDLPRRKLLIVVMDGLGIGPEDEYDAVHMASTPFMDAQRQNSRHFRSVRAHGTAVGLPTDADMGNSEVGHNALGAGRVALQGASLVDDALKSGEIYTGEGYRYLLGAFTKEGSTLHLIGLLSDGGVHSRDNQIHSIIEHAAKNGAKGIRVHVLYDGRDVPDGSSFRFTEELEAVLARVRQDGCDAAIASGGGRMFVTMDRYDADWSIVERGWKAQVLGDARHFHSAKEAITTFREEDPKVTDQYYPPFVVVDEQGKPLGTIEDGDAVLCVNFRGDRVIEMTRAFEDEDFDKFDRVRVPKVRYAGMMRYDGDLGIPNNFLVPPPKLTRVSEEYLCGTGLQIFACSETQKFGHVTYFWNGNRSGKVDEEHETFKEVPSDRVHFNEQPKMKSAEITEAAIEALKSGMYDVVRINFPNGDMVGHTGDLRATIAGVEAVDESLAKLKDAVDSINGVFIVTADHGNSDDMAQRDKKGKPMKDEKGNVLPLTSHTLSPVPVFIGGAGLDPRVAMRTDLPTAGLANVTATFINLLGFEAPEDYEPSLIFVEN
Peptidyl-prolyl cis-trans isomerase NIMA-interacting 1 (Homo sapiens), sequence (Q13526 whole entry, looked up): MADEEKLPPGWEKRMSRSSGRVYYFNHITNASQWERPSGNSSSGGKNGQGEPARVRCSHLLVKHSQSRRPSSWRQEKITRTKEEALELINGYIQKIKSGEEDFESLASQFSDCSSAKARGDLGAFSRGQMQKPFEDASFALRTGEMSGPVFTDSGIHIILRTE
Estrogen receptor (Homo sapiens), sequence (P03372 whole entry, looked up): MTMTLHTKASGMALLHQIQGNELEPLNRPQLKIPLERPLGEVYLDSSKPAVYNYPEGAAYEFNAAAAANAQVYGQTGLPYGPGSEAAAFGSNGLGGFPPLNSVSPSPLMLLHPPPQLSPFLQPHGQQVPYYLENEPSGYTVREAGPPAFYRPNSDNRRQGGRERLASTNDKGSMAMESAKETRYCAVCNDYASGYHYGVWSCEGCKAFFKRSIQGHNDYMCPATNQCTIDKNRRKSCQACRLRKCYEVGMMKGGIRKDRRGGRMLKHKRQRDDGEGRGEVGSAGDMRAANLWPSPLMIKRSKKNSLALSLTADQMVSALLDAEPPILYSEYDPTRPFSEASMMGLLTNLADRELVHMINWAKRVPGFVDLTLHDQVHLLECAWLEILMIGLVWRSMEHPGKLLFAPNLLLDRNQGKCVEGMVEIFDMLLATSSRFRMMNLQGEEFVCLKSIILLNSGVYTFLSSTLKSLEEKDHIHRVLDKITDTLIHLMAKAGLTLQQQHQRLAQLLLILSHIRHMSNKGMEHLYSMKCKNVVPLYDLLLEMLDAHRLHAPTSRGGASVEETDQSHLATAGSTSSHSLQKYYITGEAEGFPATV
Phosphoglycerate kinase, glycosomal (Trypanosoma brucei brucei), sequence (P07378 whole entry, looked up): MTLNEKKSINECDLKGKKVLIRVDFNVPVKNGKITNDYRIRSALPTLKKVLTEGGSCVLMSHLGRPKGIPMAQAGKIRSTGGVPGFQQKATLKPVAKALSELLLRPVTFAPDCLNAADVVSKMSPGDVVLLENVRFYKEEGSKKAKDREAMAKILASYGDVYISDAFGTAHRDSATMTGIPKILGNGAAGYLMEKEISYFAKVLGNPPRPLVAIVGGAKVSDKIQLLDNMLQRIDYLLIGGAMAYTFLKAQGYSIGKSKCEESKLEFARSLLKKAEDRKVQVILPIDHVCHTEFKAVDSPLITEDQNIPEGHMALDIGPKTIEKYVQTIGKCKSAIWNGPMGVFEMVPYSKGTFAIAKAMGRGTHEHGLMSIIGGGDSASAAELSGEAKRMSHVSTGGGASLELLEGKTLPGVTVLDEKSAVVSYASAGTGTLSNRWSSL
DNA dC->dU-editing enzyme APOBEC-3G (Homo sapiens), sequence (Q9HC16 whole entry, looked up): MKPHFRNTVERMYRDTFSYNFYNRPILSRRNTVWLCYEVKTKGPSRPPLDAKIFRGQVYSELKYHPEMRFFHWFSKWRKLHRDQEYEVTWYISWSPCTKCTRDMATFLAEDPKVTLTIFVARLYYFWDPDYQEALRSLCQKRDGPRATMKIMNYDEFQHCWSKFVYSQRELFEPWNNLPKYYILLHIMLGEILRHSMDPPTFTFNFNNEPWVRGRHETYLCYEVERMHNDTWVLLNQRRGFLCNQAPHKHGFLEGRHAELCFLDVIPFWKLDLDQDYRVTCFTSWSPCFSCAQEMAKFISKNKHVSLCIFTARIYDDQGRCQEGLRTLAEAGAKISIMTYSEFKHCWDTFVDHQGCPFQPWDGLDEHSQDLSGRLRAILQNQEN

## CC(=O)CCCCn1c(=O)c2c(ncn2C)n(C)c1=O
[1]
  outcome: inactive
[2]
  outcome: inactive
[3]
  outcome: inactive
[4]
  outcome: inactive
[5]
  outcome: inactive
[6]
  Potency: inactive
[7]
  Potency: inactive
[8]
  Potency: inactive

## CC(=O)N[C@@H](CS)C(=O)O
[1]
  outcome: inactive
[2]
  outcome: inactive
[3]
  outcome: inactive
[4]
  outcome: inactive
[5]
  outcome: inactive
[6]
  Potency: inactive
[7]
  Potency: inactive
[8]
  Potency: inactive

## C[N+](C)(C)CCCCCC[N+](C)(C)C
[1]
  outcome: inactive
[2]
  outcome: inactive
[3]
  outcome: inactive
[4]
  outcome: inactive
[5]
  outcome: inactive
[6]
  Potency: inactive
[7]
  Potency: inactive
[8]
  Potency: inactive

## O=C(O)CCc1nc(-c2ccccc2)c(-c2ccccc2)o1
[1]
  outcome: inactive
[2]
  outcome: inactive
[3]
  outcome: inactive
[4]
  outcome: inactive
[5]
  outcome: inactive
[6]
  Potency: inactive
[7]
  Potency: inactive
[8]
  Potency: inactive

## O=c1c(-c2ccc(O)cc2)coc2cc(O)ccc12
[1]
  outcome: inactive
[2]
  outcome: inactive
[3]
  outcome: inactive
[4]
  outcome: inactive
[5]
  outcome: inactive
[6]
  Potency: inactive
[7]
  Potency: inactive
[8]
  Potency: inactive
[9]
  outcome: inactive

## COc1cccc(-c2cc(=O)c3ccccc3o2)c1N
[1]
  outcome: inactive
[2]
  outcome: inactive
[3]
  outcome: inactive
[4]
  outcome: inactive
[5]
  outcome: inactive
[6]
  Potency: inactive
[7]
  Potency: inactive
[8]
  Potency: inactive
[9]
  outcome: inactive

## CCN(CC)C(=O)c1ccc(O)c(OC)c1
[1]
  outcome: inactive
[2]
  outcome: inactive
[3]
  outcome: inactive
[4]
  outcome: inactive
[5]
  outcome: inactive
[6]
  Potency: inactive
[7]
  Potency: inactive
[8]
  Potency: inactive

## CCN(CC)CCNC(=O)c1ccc(N)cc1
[1]
  outcome: inactive
[2]
  outcome: inactive
[4]
  outcome: inactive
[5]
  outcome: inactive
[7]
  Potency: inactive
[8]
  Potency: inactive

## CC1=C(/C=C/C(C)=C/C=C/C(C)=C/C(=O)Nc2ccc(O)cc2)C(C)(C)CCC1
[1]
  outcome: inactive
[2]
  outcome: inactive
[3]
  outcome: inactive
[4]
  outcome: inactive
[5]
  outcome: inactive
[6]
  Potency: inactive
[7]
  Potency: 31.6 µM (active)
[8]
  Potency: 31.6 µM (active)
[10]
  Potency: 15.8 µM [inconclusive] (active)

## CC/C(=C(\c1ccccc1)c1ccc(OCCN(C)C)cc1)c1ccccc1
[1]
  outcome: inactive
[2]
  outcome: inactive
[3]
  outcome: inactive
[4]
  outcome: inactive
[5]
  outcome: inactive
[7]
  Potency: 25.1 µM (active)
[8]
  Potency: 22.4 µM (active)
[9]
  outcome: inactive

## O=c1cc(-c2ccc(O)cc2)oc2cc(O)cc(O)c12
[1]
  outcome: inactive
[2]
  outcome: inactive
[3]
  outcome: inactive
[4]
  outcome: inactive
[6]
  Potency: inactive
[7]
  Potency: inactive
[8]
  Potency: inactive
[9]
  outcome: inactive

## NCCS
[1]
  outcome: inactive
[2]
  outcome: inactive
[3]
  outcome: inactive
[4]
  outcome: inactive
[5]
  outcome: inactive
[6]
  Potency: inactive
[7]
  Potency: inactive
[8]
  Potency: inactive

## COC(=O)[C@@H]1[C@H]2C[C@H]3c4[nH]c5ccccc5c4CCN3C[C@@H]2CC[C@@H]1O
[1]
  outcome: inactive
[2]
  outcome: inactive
[3]
  outcome: inactive
[4]
  outcome: inactive
[5]
  outcome: inactive
[6]
  Potency: inactive
[7]
  Potency: inactive

## CC(C)NCC(O)COc1cccc2[nH]ccc12 (stereo not drawn)
[1]
  outcome: inactive
[2]
  outcome: inactive
[3]
  outcome: inactive
[4]
  outcome: inactive
[5]
  outcome: inactive
[6]
  Potency: inactive
[7]
  Potency: inactive
[8]
  Potency: inactive

## CCCCC1C(=O)N(c2ccccc2)N(c2ccccc2)C1=O
[1]
  outcome: inactive
[2]
  outcome: inactive
[3]
  outcome: inactive
[4]
  outcome: inactive
[5]
  outcome: inactive
[6]
  Potency: inactive
[7]
  Potency: inactive
[8]
  Potency: inactive
[10]
  Potency: inactive

## CC(=O)c1ccc(S(=O)(=O)NC(=O)NC2CCCCC2)cc1
[1]
  outcome: inactive
[2]
  outcome: inactive
[3]
  outcome: inactive
[4]
  outcome: inactive
[5]
  outcome: inactive
[6]
  Potency: inactive
[7]
  Potency: inactive
[8]
  Potency: inactive
[10]
  Potency: inactive

## CC(C)OC(=O)C(C)(C)Oc1ccc(C(=O)c2ccc(Cl)cc2)cc1
[1]
  outcome: inactive
[2]
  outcome: inactive
[3]
  outcome: inactive
[4]
  outcome: inactive
[5]
  outcome: inactive
[6]
  Potency: inactive
[8]
  Potency: inactive

## CCCNC(=O)NS(=O)(=O)c1ccc(Cl)cc1
[1]
  outcome: inactive
[2]
  outcome: inactive
[3]
  outcome: inactive
[4]
  outcome: inactive
[5]
  outcome: inactive
[6]
  Potency: inactive
[7]
  Potency: inactive
[8]
  Potency: inactive
[10]
  Potency: inactive

## Clc1ccc(C(c2ccc(Cl)cc2)n2cc[n+](CC(OCc3ccc(Cl)cc3Cl)c3ccc(Cl)cc3Cl)c2)cc1 (stereo not drawn)
[1]
  outcome: inactive
[3]
  outcome: inactive
[4]
  outcome: inactive
[5]
  outcome: inactive

## CC(C)(C)c1ccc(C(O)CCCN2CCC(C(O)(c3ccccc3)c3ccccc3)CC2)cc1 (stereo not drawn)
[1]
  outcome: inactive
[2]
  outcome: inactive
[3]
  outcome: inactive
[4]
  outcome: inactive
[5]
  outcome: inactive

## CCN1CCC[C@H]1CNC(=O)c1cc(S(N)(=O)=O)ccc1OC
[1]
  outcome: inactive
[2]
  outcome: inactive
[3]
  outcome: inactive
[4]
  outcome: inactive
[5]
  outcome: inactive
[6]
  Potency: inactive
[7]
  Potency: inactive
[8]
  Potency: inactive
[9]
  outcome: inactive

## COc1ccccc1N1CCN(CCCNc2cc(=O)n(C)c(=O)n2C)CC1
[1]
  outcome: inactive
[2]
  outcome: inactive
[3]
  outcome: inactive
[4]
  outcome: inactive
[5]
  outcome: inactive
[6]
  Potency: inactive
[7]
  Potency: inactive
[8]
  Potency: inactive
[9]
  outcome: inactive

## NC(N)=Nc1nc(CSCC/C(N)=N/S(N)(=O)=O)cs1
[1]
  outcome: inactive
[2]
  outcome: inactive
[3]
  outcome: inactive
[4]
  outcome: inactive
[5]
  outcome: inactive
[6]
  Potency: inactive
[7]
  Potency: inactive
[8]
  Potency: inactive

## CN(C)CCC(c1ccccc1)c1ccccn1 (stereo not drawn)
[1]
  outcome: inactive
[2]
  outcome: inactive
[3]
  outcome: inactive
[4]
  outcome: inactive
[5]
  outcome: inactive
[6]
  Potency: inactive
[7]
  Potency: inactive
[8]
  Potency: inactive

## O=C1NC(=O)C(c2ccccc2)(c2ccccc2)N1
[1]
  outcome: inactive
[2]
  outcome: inactive
[3]
  outcome: inactive
[4]
  outcome: inactive
[5]
  outcome: inactive
[6]
  Potency: inactive
[7]
  Potency: inactive
[8]
  Potency: inactive

## Clc1ccc(Cn2c(CN3CCCC3)nc3ccccc32)cc1
[1]
  outcome: inactive
[2]
  outcome: inactive
[3]
  outcome: inactive
[4]
  outcome: inactive
[5]
  outcome: inactive
[7]
  Potency: inactive
[8]
  Potency: inactive

## Cc1cccc(C)c1OCC(C)N (stereo not drawn)
[1]
  outcome: inactive
[2]
  outcome: inactive
[3]
  outcome: inactive
[4]
  outcome: inactive
[5]
  outcome: inactive
[6]
  Potency: inactive
[7]
  Potency: inactive
[8]
  Potency: inactive

## CCN(CC)CCOC(=O)c1ccc(N)cc1
[1]
  outcome: inactive
[2]
  outcome: inactive
[3]
  outcome: inactive
[4]
  outcome: inactive
[5]
  outcome: inactive
[6]
  Potency: inactive
[7]
  Potency: inactive
[8]
  Potency: inactive

## O=C1NCC2(CCN(CCc3ccccc3)CC2)O1
[1]
  outcome: inactive
[2]
  outcome: inactive
[3]
  outcome: inactive
[4]
  outcome: inactive
[5]
  outcome: inactive
[6]
  Potency: inactive
[7]
  Potency: inactive
[8]
  Potency: inactive
